# Data from PubChem BioAssay (NCI).
# Compounds without any hit were thinned out: in the full panel of roughly 83,000, 20% have a hit.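 48-hour exposure, single concentration, 96-well plates; percent growth endpoint where 0 means no net growth. Active: below 10.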 Active and inactive are the calls of the source.
# System: SK-MEL-2 melanoma
# Assay: NCI-60 one-dose screen, 48 h (100 = growth as untreated, 0 = no growth, -100 = all killed)
# Details: 10 µM unless noted
row,SMILES,growth
1,CC1Cc2c(N(C)C)ncnc2N(C)c2ccc(O)cc21 (stereo unspecified),89.6% (inactive)
2,O=S(=O)(NCCCNc1cc(-c2cn(-c3ccccc3)nc2-c2cccc(O)c2)ccn1)c1ccc(C(F)(F)F)cc1,72.7% (inactive)
3,Cc1ccc(S(=O)(=O)N2CCC(C(=O)Nc3ccc(F)cc3F)CC2)cc1,34.2% (inactive)
4,COc1ccc2c(c1)NC(=O)CN2c1nc(NC2CC2)nc2ccccc12,25.7% (inactive)
5,C=C1C(=O)O[C@H]2[C@H]1CC/C(COC(=O)NCCc1cccc(OC)c1)=C\CC[C@@]1(C)O[C@@H]21,68.5% (inactive)
6,COc1cc(-c2csc(NC(=O)c3cc(C(F)(F)F)cc(C(F)(F)F)c3)n2)cc(OC)c1OC,21.5% (inactive)
7,Clc1nc(Cl)c2ncn(C/C=C/Cn3cnc4c(Cl)nc(Cl)nc43)c2n1,96.5% (inactive)
8,Cc1ccc2c(c1)C(C)Cc1c(ncnc1-n1cnc3ccccc31)N2C (stereo unspecified),38.6% (inactive)
9,CCN(CC)S(=O)(=O)c1ccc2[nH]c(=O)cc(C(=O)Nc3ccc(OC)cc3OC)c2c1,88.8% (inactive)
10,COC(=O)CCCCCN=Cc1c(O)c(O)c(C(C)C)c2cc(C)c(-c3c(C)cc4c(C(C)C)c(O)c(O)c(C=NCCCCCC(=O)OC)c4c3O)c(O)c12,10.4% (inactive)
11,CCC(=O)Oc1ccc2c(c1)CC[C@@H]1[C@@H]2CC[C@]2(C)C[C@H](OC(=O)CC)C[C@@H]12,75.1% (inactive)
12,C=C1C(=O)O[C@H]2[C@H]1CC/C(COC(=O)NCc1cc(OC)cc(OC)c1)=C\CC[C@@]1(C)O[C@@H]21,23.2% (inactive)
13,O=C(Nc1ccc(I)cc1)c1cc([N+](=O)[O-])ccc1O,-0.392% (active)
14,O=C(CNC(=O)c1cccc2ccccc12)Nc1ccccc1Oc1ccccc1,34.8% (inactive)
15,O=C(/C=C/CN1CCOCC1)Nc1cc2c(Nc3ccc(F)c(Cl)c3F)ncnc2cc1OCCOC(F)F,85.6% (inactive)
16,O=C(NCCc1c[nH]c2ccccc12)C1Cc2ccccc2CN1C(=O)c1ccco1 (stereo unspecified),69.5% (inactive)
17,Nc1cc2c(cc1N)-c1cc(N)c(N)cc1C2,111% (inactive)
18,COc1ccc(/C(=N\O)c2cc(OC)c(OC)c(OC)c2)c(OC)c1N,35.1% (inactive)
19,CCC(c1ccc(OC)cc1)C(CC)c1ccc(O)c(CN2CCCC2)c1 (stereo unspecified),-37.6% (active)
20,CC(C)(C)c1cc(-c2nc3ccc(N4CCN(CCO)CC4)cc3[nH]2)cc(C(C)(C)C)c1O,81.8% (inactive)
21,OCc1c(-c2ccccc2)nc2sccn12,108% (inactive)
22,O=C(OCCCCOC(=O)n1cnc2ccccc21)n1cnc2ccccc21,101% (inactive)
23,OC1CC2c3ccccc3C1c1ccccc12 (stereo unspecified),117% (inactive)

# System: EKVX NSCLC
# Assay: as above
# Details: 10 µM unless noted
row,SMILES,growth
1,N#Cc1c(NC(=O)c2ccc([N+](=O)[O-])o2)[n+]([O-])c2cc(F)c(F)cc2[n+]1[O-],149% (inactive)
2,CC(C)(C)OC(=O)N1C/C(=C\c2cccs2)C(=O)/C(=C/c2cccs2)C1,99.5% (inactive)
3,CC(Cc1nnc(SCC(=O)Nc2ccc(I)cc2)n1N)c1ccccc1 (stereo unspecified),82.5% (inactive)
4,COC(=O)CC/C(C)=N\Nc1ccc([N+](=O)[O-])cc1,59.2% (inactive)
5,COc1ccccc1OCC(=O)Nc1sc2c(c1C(N)=O)CCC2,99.9% (inactive)
6,CC(=O)N1Cc2ccccc2C(C)Cc2cc(Cl)ccc21 (stereo unspecified),94.5% (inactive)
7,COc1ccc(/C(=N/O)c2cc(OC)c(OC)c(OC)c2)c(OC)c1N,47.4% (inactive)
8,CC(C)CCC[C@@H](C)[C@H]1CC[C@H]2[C@@H]3CC[C@H]4C/C(=N/O)CC[C@]4(C)[C@H]3CC[C@]12C,101% (inactive)
9,C/C(=N\NC(=O)CC#N)c1cc2cc(Cl)ccc2o1,33.6% (inactive)
10,CCC#CC[C@H]1C/C=C2/C(=O)C=C[C@@H]2C/C=C\CCCC(=O)O1,23.7% (inactive)
11,Cc1cc(C(=O)O)c(N)c(C)n1,95.4% (inactive)
12,CCCCCCOc1ccc(C2(Cl)c3ccccc3N(C)c3ccccc32)cc1,58.5% (inactive)
13,CC(C)N(Cc1ccc(CN(C(=O)CCl)C(C)C)cc1)C(=O)CCl,82.6% (inactive)
14,COc1cc(-n2nc(C(=O)Nc3ccc(C(=O)O)cc3)nc2-c2ccccc2)cc(OC)c1OC,53% (inactive)
15,NC(=O)NNC(=O)c1ccccc1,96.3% (inactive)
16,CC1Cc2c(N(C)C)ncnc2N(C)c2ccc(O)cc21 (stereo unspecified),71.3% (inactive)
17,O=S(=O)(NCCCNc1cc(-c2cn(-c3ccccc3)nc2-c2cccc(O)c2)ccn1)c1ccc(C(F)(F)F)cc1,40.8% (inactive)
18,Cc1ccc(S(=O)(=O)N2CCC(C(=O)Nc3ccc(F)cc3F)CC2)cc1,94.6% (inactive)
19,COc1ccc2c(c1)NC(=O)CN2c1nc(NC2CC2)nc2ccccc12,27.8% (inactive)

row,SMILES,growth
1,C=C1C(=O)O[C@H]2[C@H]1CC/C(COC(=O)NCCc1cccc(OC)c1)=C\CC[C@@]1(C)O[C@@H]21,68.3% (inactive)
2,COc1cc(-c2csc(NC(=O)c3cc(C(F)(F)F)cc(C(F)(F)F)c3)n2)cc(OC)c1OC,9.17% (active)
3,Clc1nc(Cl)c2ncn(C/C=C/Cn3cnc4c(Cl)nc(Cl)nc43)c2n1,86.6% (inactive)
4,Cc1ccc2c(c1)C(C)Cc1c(ncnc1-n1cnc3ccccc31)N2C (stereo unspecified),40.1% (inactive)
5,CCN(CC)S(=O)(=O)c1ccc2[nH]c(=O)cc(C(=O)Nc3ccc(OC)cc3OC)c2c1,166% (inactive)
6,COC(=O)CCCCCN=Cc1c(O)c(O)c(C(C)C)c2cc(C)c(-c3c(C)cc4c(C(C)C)c(O)c(O)c(C=NCCCCCC(=O)OC)c4c3O)c(O)c12,21.7% (inactive)
7,CCC(=O)Oc1ccc2c(c1)CC[C@@H]1[C@@H]2CC[C@]2(C)C[C@H](OC(=O)CC)C[C@@H]12,62.7% (inactive)
8,C=C1C(=O)O[C@H]2[C@H]1CC/C(COC(=O)NCc1cc(OC)cc(OC)c1)=C\CC[C@@]1(C)O[C@@H]21,40.5% (inactive)
9,O=C(Nc1ccc(I)cc1)c1cc([N+](=O)[O-])ccc1O,39.7% (inactive)
10,O=C(CNC(=O)c1cccc2ccccc12)Nc1ccccc1Oc1ccccc1,26.3% (inactive)
11,O=C(/C=C/CN1CCOCC1)Nc1cc2c(Nc3ccc(F)c(Cl)c3F)ncnc2cc1OCCOC(F)F,24.8% (inactive)
12,O=C(NCCc1c[nH]c2ccccc12)C1Cc2ccccc2CN1C(=O)c1ccco1 (stereo unspecified),102% (inactive)
13,Nc1cc2c(cc1N)-c1cc(N)c(N)cc1C2,89.2% (inactive)
14,COc1ccc(/C(=N\O)c2cc(OC)c(OC)c(OC)c2)c(OC)c1N,47.3% (inactive)
15,CCC(c1ccc(OC)cc1)C(CC)c1ccc(O)c(CN2CCCC2)c1 (stereo unspecified),11.3% (inactive)
16,CC(C)(C)c1cc(-c2nc3ccc(N4CCN(CCO)CC4)cc3[nH]2)cc(C(C)(C)C)c1O,92.9% (inactive)
17,OCc1c(-c2ccccc2)nc2sccn12,86.9% (inactive)
18,O=C(OCCCCOC(=O)n1cnc2ccccc21)n1cnc2ccccc21,98.7% (inactive)
19,OC1CC2c3ccccc3C1c1ccccc12 (stereo unspecified),108% (inactive)
